Test results reported in PubChem BioAssay (NCATS).
Inconclusive results are not listed. The source made the active and inactive calls. Calls follow the shape of the dose curve; as a rule, active = well fitted curve in the direction sought with a large enough effect; inconclusive = small, poorly fitted or top-dose-only effect, or another doubt; inactive = no such curve, though single readings can be large; an effect the other way counts as inactive or inconclusive.

Assays:
[1] = system: Nanoluciferase (engineered Oplophorus gracilirostris luciferase); assay: Primary Nanoluciferase (NLuc) qHTS assay for identification of artifact compounds. (AID 1845222);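 also: 0% = DMSO and -100% = no enzyme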
Method in brief: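 Luminescence from secreted NLuc (filtered, 1:55-diluted S16 cell medium) read 5 min after Nano-Glo substrate; compounds preincubated 15 min, RT. Hill fits of inhibition normalized to DMSO and no-enzyme.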

[2] = Primary redox qHTS assay for identification of artifact compounds. (AID 1845223)
Method in brief: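 Redox-cycling detection via DTT (250 uM final) oxidation coupled to Amplex Red (25 uM)/HRP (250 mU/mL) in HBSS. 15 min preincubation plus 30 min after DTT, room temperature. Ex/Em 525/598 nm; 4-parameter Hill fit against DMSO and 10 uM DA3003.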

[3] = Quantitative High-Throughput drug screen in 47 multiple myeloma cell lines against the NCATS MIPE library collection: FR4_PLB cell viability assay (AID 1918924; also: nearly all actives have a fitted effect of over 35% in size; also: potency is read from the fitted curve at half-maximal effect)
Method in brief: (§1)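 Myeloma cells (500 per well) were exposed to MIPE 4.0 compounds by pin transfer and incubated 48 hours at 37C, 5% CO2. Viability was read as ATP by CellTiter-Glo luminescence, normalised to DMSO (100%) and media-only (0%) wells.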

[4] = Quantitative High-Throughput drug screen in 47 multiple myeloma cell lines against the NCATS MIPE library collection: Delta47_JCRB cell viability assay (AID 1918925; also: nearly all actives have a fitted effect of over 45% in size; also: potency is read from the fitted curve at half-maximal effect)
Method in brief: (§2)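 Steps: seed 500 cells per well; pin-transfer MIPE 4.0 library; incubate 48 h at 37C, 5% CO2, humidified; add CellTiter-Glo, 5 min room temperature; read luminescence.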

[5] = Quantitative High-Throughput drug screen in 47 multiple myeloma cell lines against the NCATS MIPE library collection: ARP1_JJKsccF8 cell viability assay (AID 1918928; also: nearly all actives have a fitted effect of over 40% in size; also: potency is read from the fitted curve at half-maximal effect)
Method in brief: (§3)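 500 cells/well; MIPE 4.0 library pinned in; 48 h, 37 °C, 5% CO2; CellTiter-Glo ATP luminescence. Controls: DMSO = 100% viability, medium only = 0%.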

[6] = Quantitative High-Throughput drug screen in 47 multiple myeloma cell lines against the NCATS MIPE library collection: ARD_JJKsccE7 cell viability assay (AID 1918929; also: potency is read from the fitted curve at half-maximal effect)
Method in brief: as §2

[7] = Quantitative High-Throughput drug screen in 47 multiple myeloma cell lines against the NCATS MIPE library collection: Karpas620_DSMZ cell viability assay (AID 1918959); also: nearly all actives have a fitted effect of over 30% in size; also: potency is read from the fitted curve at half-maximal effect
Method in brief: as §1

[8] = Quantitative High-Throughput drug screen in 47 multiple myeloma cell lines against the NCATS MIPE library collection: KMM1_JCRB cell viability assay (AID 1918960); also: nearly all actives have a fitted effect of over 30% in size; also: potency is read from the fitted curve at half-maximal effect
Method in brief: as §3

[9] = Quantitative High-Throughput drug screen in 47 multiple myeloma cell lines against the NCATS MIPE library collection: Karpas417_ECACC cell viability assay (AID 1918961); settings: Karpas417 myeloma viability, CellTiter-Glo ATP luminescence, 48 h; viability (% of DMSO): at 45.8 µM (top of the series) unless noted; also: potency is read from the fitted curve at half-maximal effect
Method in brief: (§4)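 CellTiter-Glo ATP luminescence gave viability after 48 h compound treatment at 37C of 500 multiple myeloma cells per well. Normalisation used DMSO-only wells as 100% and media-only wells as 0% viability; primary qHTS of approved and investigational drugs.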

[10] = Quantitative High-Throughput drug screen in 47 multiple myeloma cell lines against the NCATS MIPE library collection: KHM11_PLB cell viability assay (AID 1918962); also: nearly all actives have a fitted effect of over 35% in size; also: potency is read from the fitted curve at half-maximal effect
Method in brief: as §1

[11] = Quantitative High-Throughput drug screen in 47 multiple myeloma cell lines against the NCATS MIPE library collection: JIM3_ECACC cell viability assay (AID 1918963; also: nearly all actives have a fitted effect of over 35% in size; also: potency is read from the fitted curve at half-maximal effect)
Method in brief: as §1

[12] = Quantitative High-Throughput drug screen in 47 multiple myeloma cell lines against the NCATS MIPE library collection: JIM1_ECACC cell viability assay (AID 1918964; also: potency is read from the fitted curve at half-maximal effect)
Method in brief: as §2

[13] = Quantitative High-Throughput drug screen in 47 multiple myeloma cell lines against the NCATS MIPE library collection: INA6_PLB cell viability assay (AID 1918965; also: nearly all actives have a fitted effect of over 55% in size; also: potency is read from the fitted curve at half-maximal effect)
Method in brief: as §4

[14] = Quantitative High-Throughput drug screen in 47 multiple myeloma cell lines against the NCATS MIPE library collection: H1112_PLB cell viability assay (AID 1918967; also: nearly all actives have a fitted effect of over 30% in size; also: potency is read from the fitted curve at half-maximal effect)
Method in brief: as §2

[15] = Quantitative High-Throughput drug screen in 47 multiple myeloma cell lines against the NCATS MIPE library collection: Karpas25_ECACC cell viability assay (AID 1918968; also: nearly all actives have a fitted effect of over 35% in size; also: potency is read from the fitted curve at half-maximal effect)
Method in brief: as §2

[16] = Quantitative High-Throughput drug screen in 47 multiple myeloma cell lines against the NCATS MIPE library collection: KMS27_JCRB cell viability assay (AID 1918970); also: nearly all actives have a fitted effect of over 30% in size; also: potency is read from the fitted curve at half-maximal effect
Method in brief: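 ATP-based viability (CellTiter-Glo luminescence) is measured in cells treated 48 h with approved and investigational drugs at 37 °C. Controls are DMSO-only wells for full viability and media-only wells for none.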

[17] = Quantitative High-Throughput drug screen in 47 multiple myeloma cell lines against the NCATS MIPE library collection: EJM_DSMZ cell viability assay (AID 1918926; also: nearly all actives have a fitted effect of over 30% in size; also: potency is read from the fitted curve at half-maximal effect)
Method in brief: as §2

[18] = Quantitative High-Throughput drug screen in 47 multiple myeloma cell lines against the NCATS MIPE library collection: KMS12BM_JCRB cell viability assay (AID 1918971); also: nearly all actives have a fitted effect of over 35% in size; also: potency is read from the fitted curve at half-maximal effect
Method in brief: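 Relative luminescence from CellTiter-Glo served as the viability signal, referenced to DMSO-treated (100%) and cell-free medium (0%) controls. Treatment lasted 48 hours at 37C with 500 cells per well.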

[19] = Quantitative High-Throughput drug screen in 47 multiple myeloma cell lines against the NCATS MIPE library collection: AMO1_DSMZ cell viability assay (AID 1918927; also: nearly all actives have a fitted effect of over 30% in size; also: potency is read from the fitted curve at half-maximal effect)
Method in brief: as §2

[20] = Quantitative High-Throughput drug screen in 47 multiple myeloma cell lines against the NCATS MIPE library collection: JJN3_DSMZ cell viability assay (AID 1918966; also: nearly all actives have a fitted effect of over 50% in size; also: potency is read from the fitted curve at half-maximal effect)
Method in brief: as §2

COc1nc(-c2ccc3c(c2)OCO3)n(-c2ccc(NC(=O)CSc3ccccc3)cc2)n1
inactive: outcome [1] | outcome [2] | Potency [3] | Potency [4] | Potency [5] | Potency [6] | Potency [7] | Potency [8] | Potency [9] | Potency [10] | Potency [11] | Potency [12] | Potency [13] | Potency [14] | Potency [15] | Potency [16]

Cc1n[nH]c(C)c1Cc1sc2c(c1C(=O)N1C[C@H](O)CO1)c(=O)n(C)c(=O)n2CC(C)C
inactive: outcome [1] | outcome [2] | Potency [3] | Potency [4] | Potency [17] | Potency [5] | Potency [6] | Potency [7] | Potency [10] | Potency [11] | Potency [12] | Potency [14] | Potency [15]
active: Potency [8] 0.0118 µM | Potency [9] 0.0209 µM | Potency [18] 2.64 µM

CCC(C)n1ncn(-c2ccc(N3CCN(c4ccc(OC[C@H]5CO[C@](Cn6cncn6)(c6ccc(Cl)cc6Cl)O5)cc4)CC3)cc2)c1=O (some centres not stated)
active: Potency [17] 2.96 µM | Potency [18] 3.32 µM
inactive: outcome [1] | outcome [2] | Potency [4] | Potency [7] | Potency [10] | Potency [11] | Potency [13] | Potency [14] | Potency [15]

CNC(=O)c1ccc(C)c(-n2c(C)cc(OCc3ccc(F)cc3F)c(Br)c2=O)c1
inactive: outcome [1] | outcome [2]
active: Potency [4] 14.8 µM | Potency [17] 20.9 µM | Potency [19] 16.6 µM | Potency [8] 4.69 µM | Potency [11] 16.6 µM | Potency [12] 23.5 µM | Potency [13] 16.6 µM | Potency [14] 7.43 µM | Potency [15] 8.33 µM | Potency [18] 20.9 µM

COc1cc2nccc(Oc3ccc(NC(=O)NC4CC4)c(Cl)c3)c2cc1C(N)=O
active: Potency [3] 23.5 µM | Potency [4] 13.2 µM | Potency [17] 2.09 µM | Potency [19] 2.09 µM | Potency [5] 14.8 µM | Potency [8] 3.72 µM | Potency [11] 13.2 µM | Potency [13] 16.6 µM | Potency [20] 1.48 µM | Potency [14] 2.96 µM | Potency [16] 3.32 µM | Potency [18] 5.9 µM
inactive: outcome [1] | outcome [2] | Potency [7] | Potency [9]

O=C1CCCC2=C1C(c1[nH]ncc1Cl)N=C(Nc1nc3ccccc3o1)N2 (configuration not stated)
inactive: outcome [1] | outcome [2] | Potency [3] | Potency [19] | Potency [9] | Potency [14]
active: Potency [7] 4.18 µM | Potency [10] 4.18 µM | Potency [13] 5.9 µM | Potency [20] 5.26 µM | Potency [15] 0.662 µM | Potency [18] 4.69 µM

CCN(CC)CCCC(C)Nc1ccnc2cc(Cl)ccc12 (configuration not stated)
inactive: activity, negative = inhibition [1] 2.98% [at 11.6 µM] | redox activity (% of DA3003) [2] -9.33% [at 11.5 µM] | Potency [3] | Potency [4] | Potency [17] | Potency [8] | Potency [11] | Potency [12] | Potency [20] | Potency [14] | Potency [18]
active: Potency [19] 0.187 µM | Potency [9] 0.0526 µM

COc1ccccc1[C@H](c1cccc2ccccc12)[C@@](C)(C#N)C(=O)N1CCC(c2cccc(C(F)(F)F)c2)CC1
inactive: outcome [1] | outcome [2]
active: Potency [4] 8.33 µM | Potency [17] 13.2 µM | Potency [19] 2.64 µM | Potency [5] 8.33 µM | Potency [6] 4.18 µM | Potency [10] 6.62 µM | Potency [11] 9.35 µM | Potency [13] 1.87 µM | Potency [20] 6.62 µM | Potency [15] 3.72 µM | Potency [16] 3.32 µM | Potency [18] 2.35 µM

COc1ccc(CCN2CCN(CCCc3ccccc3)CC2)cc1OC
active: Potency [6] 13.2 µM
inactive: outcome [1] | outcome [2] | Potency [3] | Potency [17] | Potency [5] | Potency [11] | Potency [14] | Potency [18]

CN(C)c1ccc(C2Nc3ccc4ccccc4c3C3=C2C(=O)CC(C)(C)C3)cc1Br (configuration not stated)
inactive: outcome [1] | outcome [2] | Potency [6]
active: Potency [4] 2.35 µM | Potency [8] 4.69 µM | Potency [12] 0.0019 µM | Potency [20] 11.8 µM | Potency [14] 5.26 µM | Potency [15] 5.9 µM

O=C(O)CCc1ccc(NCc2cccc(Oc3ccccc3)c2)cc1
inactive: outcome [1] | Potency [3] | Potency [4] | Potency [17] | Potency [19] | Potency [5] | Potency [6] | Potency [7] | Potency [8] | Potency [9] | Potency [11] | Potency [13] | Potency [14] | Potency [16] | Potency [18]

O=c1[nH]cnc2[nH]ncc12
active: Potency [6] 23.5 µM
inactive: Potency [3] | Potency [4] | Potency [17] | Potency [19] | Potency [5] | Potency [7] | Potency [9] | Potency [11] | Potency [12] | Potency [14] | Potency [15] | Potency [16]

CN(C(=O)c1ccc(F)cc1C(F)(F)F)C1CCN(c2nnc(-c3ccnn3C)c3ccccc23)CC1
inactive: outcome [1] | outcome [2] | Potency [18]

COc1ccc2c3n(c(=NC(=O)c4cccnc4)nc2c1OC)CCN3
active: Potency [3] 16.6 µM | Potency [4] 2.09 µM | Potency [17] 7.43 µM | Potency [19] 18.7 µM | Potency [5] 2.64 µM | Potency [7] 7.43 µM | Potency [11] 18.7 µM | Potency [13] 23.5 µM | Potency [14] 4.69 µM | Potency [15] 5.9 µM | Potency [16] 11.8 µM
inactive: Potency [9] | Potency [18]
